Laboratory results published in the supplement of paper PMC4371806.
Whole data set: some 1,600 compounds, median “plate-normalized OD600 growth (mean of duplicates)” near 0.31, cut for the lowest 2% near 0.23. The sample as a whole holds a higher share of the lowest values than the screen did.

Tested on: Escherichia coli BW25113
Experiment: plate-normalized OD600 growth (mean of duplicates) (OD600 (normalized)); higher = more growth (less inhibition)
Conditions: 10 µM
Procedure: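 E. coli BW25113 in LB (100 µl, 96-well, no shaking) was exposed to 10 µM of each compound (here the ChemBridge subset of a ~30,000-member library) and grown at 37°C for 24 h or 15°C for 48 h, in duplicate. Growth was read as OD600 and the duplicate ODs were normalized across screening plates to correct plate-to-plate variation.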

SMILES | plate-normalized OD600 growth (temperature: 15°C, 48 h) | plate-normalized OD600 growth (temperature: 37°C, 24 h)
Cc1ccc(CN(C)CCc2ccccn2)cc1 | 0.272 | 0.619
O=[N+]([O-])c1ccccc1/C=C/CN1CCCCC1CO (stereo unspecified) | 0.264 | 0.63
Cc1cc(C)n(C(=O)c2ccccc2Br)n1 | 0.226 | 0.655
CC(c1ccccc1)N1CCC(=O)C2=C1CCCC2 (stereo unspecified) | 0.241 | 0.604
CCOc1ccc(C(=O)Nc2ccc(S(=O)(=O)Nc3nccs3)cc2)cc1 | 0.241 | 0.613
CC(=O)N1CCC(NC2CCCCCC2)CC1 | 0.269 | 0.62
Cc1ccccc1CN(C)C1CCN(C)CC1 | 0.256 | 0.628
COc1ccc(NC(=O)Nc2ccc(F)c(Cl)c2)cc1 | 0.283 | 0.58
O=C(CN1CCCCC1)NC12CC3CC(CC(C3)C1)C2 | 0.274 | 0.65
COc1ccc(Cl)cc1NC(=O)c1ccccc1Br | 0.222 | 0.627
CCN1CCN(C/C=C/c2ccccc2)CC1 | 0.28 | 0.634
O=C(Nc1cccc([N+](=O)[O-])c1)c1cc(S(=O)(=O)Nc2ccccc2)ccc1Cl | 0.256 | 0.621
CCC1CCC(NCc2cccc(OC)c2OC)CC1 (stereo unspecified) | 0.253 | 0.603
CC(=O)c1sc(N2N=C(c3ccccc3)CC2c2ccccc2)nc1C (stereo unspecified) | 0.254 | 0.656
Cc1ccc(S(=O)(=O)N(CC(=O)O)c2cccc(Cl)c2)cc1 | 0.268 | 0.636
Cc1[nH]n(-c2ccccc2)c(=O)c1C=O | 0.224 | 0.605
Cc1n[nH]c(C)c1CCCCOc1ccc(Br)cc1 | 0.216 | 0.601
CC(=O)N1c2ccccc2NC2=C(C(=O)CC(C)(C)C2)C1c1cccn1C (stereo unspecified) | 0.253 | 0.612
O=[N+]([O-])c1ccc(N2CCN(Cc3ccc(Br)s3)CC2)cc1 | 0.242 | 0.58
CC(C)(C)c1ccccc1OCCCCSC#N | 0.209 | 0.619
COc1ccc(NC(=O)c2ccccc2OC)cc1OC | 0.248 | 0.615
COc1ccccc1NS(=O)(=O)c1ccc(Cl)cc1 | 0.256 | 0.651
CCOC(=O)N1CCN(Cc2ccccc2Cl)CC1 | 0.244 | 0.621
OC(COc1ccc(C23CC4CC(CC(C4)C2)C3)cc1)CN1CCOCC1 (stereo unspecified) | 0.243 | 0.592
Cc1cc(C)c(C2C(C#N)=C(N)Oc3n[nH]c(C)c32)c(C)c1 (stereo unspecified) | 0.218 | 0.621
COc1ccc(CNCCC2CCOC(C)(C)C2)cc1 (stereo unspecified) | 0.263 | 0.65
CSc1nc2sc3c(c2c(=O)n1C)CCCC3 | 0.246 | 0.618

SMILES | plate-normalized OD600 growth (temperature: 15°C, 48 h) | plate-normalized OD600 growth (temperature: 37°C, 24 h)
Cc1cccc(-c2nc(-c3cccnc3)no2)c1 | 0.244 | 0.605
COc1cc(OC)cc(C(=O)Nc2cccc(C)c2C)c1 | 0.253 | 0.63
c1ccc(CN2C3=NCCCN3c3ccccc32)cc1 | 0.249 | 0.625
COc1cccc(Nc2nc(-c3ccc(OC)c(F)c3)cs2)c1 | 0.245 | 0.609
CCSC1=C(C#N)C(c2ccc(Cl)cc2Cl)CC(=O)N1 (stereo unspecified) | 0.255 | 0.65
Cc1c(C(=O)NC2CCCC2)cccc1[N+](=O)[O-] | 0.252 | 0.636
Cc1n[nH]c(=O)c2cc3c(C)n[nH]c(=O)c3cc12 | 0.259 | 0.622
CC(C)(C)c1ccccc1OCCCSC#N | 0.233 | 0.622
CCCN1CCC(NCCc2ccccc2OC)CC1 | 0.252 | 0.619
Cc1nn(-c2ccccc2)c(N2CCCCC2)c1C=O | 0.266 | 0.62
COc1ccc(OC)c(Nc2nc(C)c(C(C)=O)s2)c1 | 0.272 | 0.646
O=C(Nc1ccc(Oc2ccc(NC(=O)c3cccnc3)cc2)cc1)c1cccnc1 | 0.27 | 0.629
COc1ccc(-c2csc(N)n2)cc1Br | 0.26 | 0.647
CC1=C(C#N)C(c2cccnc2)C2=C(CC(c3ccc(Cl)cc3)CC2=O)N1 (stereo unspecified) | 0.225 | 0.623
CN1CCCN(CC2CC3C=CC2C3)CC1 (stereo unspecified) | 0.225 | 0.656
Fc1ccccc1OCCSc1ncnc2nc[nH]c12 | 0.258 | 0.613
CCCN(CCO)Cc1ccccc1F | 0.235 | 0.589
CN1CCC(NCc2ccccc2F)CC1 | 0.212 | 0.645
Cc1cccc(N2C(=O)CC(N3CCN(Cc4ccccc4)CC3)C2=O)c1 (stereo unspecified) | 0.254 | 0.616
C=C(C)CN(CC)C1CCN(C(C)=O)CC1 | 0.226 | 0.627
CCN(CCN(C)C)C1CCCCCC1 | 0.26 | 0.618
O=C(O)CCCC(=O)Nc1ccc(Cl)c(Cl)c1 | 0.247 | 0.602
O=[N+]([O-])c1ccc(-c2nnc(-c3ccccc3Cl)o2)cc1 | 0.244 | 0.601
c1ccc(CCN2CCN(c3ccccc3)CC2)cc1 | 0.227 | 0.62
O=C1c2ccccc2C(=O)N1c1nccs1 | 0.239 | 0.622
CN(CCc1ccccn1)Cc1ccc(Cl)c(Cl)c1 | 0.222 | 0.622
